# In PMC4336329 (PLoS ONE, 2015):
# Out of some 310,000 compounds screened, about 14,000 (4.5%) showed an effect of 50% or more. The effect is printed as a negative number. The sample holds strong results, similar compounds and a random draw of the others, so the mix is not that of the screen.
# Biological target: human ether-à-go-go-related gene (hERG) potassium channel (human, UniProt Q12809)
# Assay: primary screen, population patch clamp on CHO cells stably expressing hERG; higher = less effect of the substance
# 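Also: peak tail current of the secondary pulse compared with the same well before compound.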
# human ether-à-go-go-related gene (hERG) potassium channel, sequence (Q12809 whole entry, looked up): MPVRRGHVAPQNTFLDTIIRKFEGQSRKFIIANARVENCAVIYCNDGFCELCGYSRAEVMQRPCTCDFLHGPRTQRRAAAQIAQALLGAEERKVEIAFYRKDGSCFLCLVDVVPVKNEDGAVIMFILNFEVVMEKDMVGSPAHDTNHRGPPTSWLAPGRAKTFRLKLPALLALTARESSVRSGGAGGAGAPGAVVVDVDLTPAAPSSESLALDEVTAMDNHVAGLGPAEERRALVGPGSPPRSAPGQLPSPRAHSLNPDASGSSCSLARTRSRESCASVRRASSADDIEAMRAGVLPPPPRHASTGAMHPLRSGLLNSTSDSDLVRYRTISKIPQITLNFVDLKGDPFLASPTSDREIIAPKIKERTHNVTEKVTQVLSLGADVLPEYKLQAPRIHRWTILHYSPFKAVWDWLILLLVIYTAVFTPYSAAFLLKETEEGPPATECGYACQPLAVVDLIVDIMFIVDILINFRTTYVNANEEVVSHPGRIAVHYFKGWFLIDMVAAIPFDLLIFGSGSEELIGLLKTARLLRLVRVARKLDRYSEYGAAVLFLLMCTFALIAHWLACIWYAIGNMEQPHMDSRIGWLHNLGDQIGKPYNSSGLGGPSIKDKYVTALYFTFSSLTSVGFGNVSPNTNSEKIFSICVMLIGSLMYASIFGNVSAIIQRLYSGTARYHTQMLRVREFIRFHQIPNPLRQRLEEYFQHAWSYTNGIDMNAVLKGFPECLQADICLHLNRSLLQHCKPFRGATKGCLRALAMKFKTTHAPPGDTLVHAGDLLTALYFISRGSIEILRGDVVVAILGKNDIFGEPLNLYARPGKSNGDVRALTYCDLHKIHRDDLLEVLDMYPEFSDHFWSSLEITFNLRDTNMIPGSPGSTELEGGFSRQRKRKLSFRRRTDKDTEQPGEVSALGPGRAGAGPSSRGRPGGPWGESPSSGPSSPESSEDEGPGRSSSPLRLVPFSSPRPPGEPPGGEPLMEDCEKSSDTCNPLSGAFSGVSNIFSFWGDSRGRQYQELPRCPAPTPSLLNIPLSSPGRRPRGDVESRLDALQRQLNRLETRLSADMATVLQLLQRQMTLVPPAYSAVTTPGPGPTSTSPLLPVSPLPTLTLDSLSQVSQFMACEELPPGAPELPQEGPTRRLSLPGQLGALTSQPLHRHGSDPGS
row,SMILES,"hERG current change (%, negative = inhibition) at 10uM [%]"
1,O=C(c1nc2ccccn2c1CNCC1OCCc2ccccc21)N1CCOCC1 (stereo not drawn),-0.852
2,CC(C)(C)OC(=O)N1CC(O)CC1C(=O)OCC(=O)c1ccc(Cl)cc1 (stereo not drawn),-16.4
3,CC(C)c1ccc(/C=C2\SC(=O)N(CC(=O)NC3C=CS(=O)(=O)C3)C2=O)cc1 (stereo not drawn),5.89
4,Cn1c(N2CCNCC2)nc2ccccc21,-15.7
5,COc1ccc(OCc2nc(N)nc(Nc3ccccc3OC)n2)cc1,9.46
6,CNC(=O)COC(=O)c1ccccc1Oc1ccccc1,-5.63
7,COc1ccccc1NS(=O)(=O)c1ccc(C(=O)NCC2(N(C)C)CCCCC2)cc1,3.78
8,O=C(Nc1c2c(nn1-c1ccc([N+](=O)[O-])cc1)CS(=O)(=O)C2)c1ccco1,-64.7
9,CC(=O)OCC(OC(C)=O)C(OC(C)=O)C(OC(C)=O)C(=O)Nc1ccccc1 (stereo not drawn),16.6
10,COc1ccc(S(=O)(=O)NC(C)C(=O)NCc2ccncc2)cc1OC (stereo not drawn),15.7
11,COCc1c(C(=O)N2CCN(S(=O)(=O)c3ccccc3Cl)CC2)oc2ccccc12,-13.9
12,O=C(c1cccc(Oc2ccc([N+](=O)[O-])cc2)c1)N1CCOCC1,-34.3
13,COC(=O)C(c1cc(OC)c(O)c(OC)c1)(N1CCNC(C)C1)C(F)(F)F (stereo not drawn),-9.77
14,CCOC(=O)CNC(=O)CSc1nnc(-c2ccc(OC)cc2)n1CC,10.5
15,Cc1cc2oc(=O)c(CC(=O)NCCCN(C)C)c(C)c2c2occ(C(C)(C)C)c12,-69.1
16,O=C(Nc1ccc2c(c1)OCO2)c1cnn2c(C(F)(F)F)cc(-c3ccco3)nc12,2.24
17,Cc1ccc(C(CNC(=O)Nc2ccc(Cl)cc2)N2CCN(C)CC2)cc1 (stereo not drawn),-76.8
18,CCOC(=O)c1c(C)[nH]c(C)c1S(=O)(=O)NCC(=O)Nc1ccccn1,17.9
19,c1nc(NC2CCCCC2)c2[nH]cnc2n1,-3.86

row,SMILES,"hERG current change (%, negative = inhibition) at 10uM [%]"
1,COc1ccc([C@H]2CC(=O)C=C(c3ccc(OC)nc3)C2)cc1,14.2
2,O=C(CN1CCCN(S(=O)(=O)c2ccc(Br)s2)CC1)Nc1ccc(Cl)cc1,-28.7
3,BrCC(Br)C1CCC(Br)C(Br)C1 (stereo not drawn),20.6
4,COc1ccc(CNC(=O)CCN2C(=O)c3ccncc3C2=O)cc1OC,13
5,CC1CCN(C(=S)Nc2cccc(S(=O)(=O)N(C)C)c2)CC1,11.1
6,Clc1ccc(CN2CCC(c3ccccc3)CC2)cc1,-59.1
7,CCC(C)n1c(=N)c(C#N)cc2c(=O)n3cc(C)ccc3nc21 (stereo not drawn),-70.9
8,CCOCCCNC(=S)N1CCCN(c2nc3cc(C)cc(C)c3cc2C#N)CC1,-55.6
9,O=[N+]([O-])c1cccc(OCC(O)CN2CCN(S(=O)(=O)c3cc(Cl)ccc3Cl)CC2)c1 (stereo not drawn),-31.3
10,COc1ccc(NS(=O)(=O)c2cccc(C(=O)NCC3CCCO3)c2)cc1 (stereo not drawn),-0.415
11,O=C(/C=C/c1ccco1)N1CCN(S(=O)(=O)/C=C/c2ccccc2)CC1,-45
12,O=C(CCc1ccccc1)NNC(=O)c1ccc(NC(=O)c2ccccc2)cc1,2.53
13,Cc1ccc(NC(=O)Cn2nnc(C(=O)NCc3ccco3)c2N)c(C)c1,3.23
14,CCCc1cc(=O)[nH]c(-n2[nH]c3c(c2=O)CCCC3)n1,13.9
15,COc1cccc(NC(=O)c2ccc3c(c2)N(CC(=O)N2CCOCC2)C(=O)C(C)(C)O3)c1,-5.35
16,CCC(=O)c1ccc(OCC(=O)N2CCN(S(=O)(=O)c3ccc(Cl)s3)CC2)cc1,-4.53
17,Cc1cc(C)cc(OCC(=O)NNC(=O)CCN2C(=O)c3ccccc3C2=O)c1,-14.8
18,COc1cccc(CN(C)CC(O)COC(c2ccccc2)c2ccccc2C)c1 (stereo not drawn),-72.1
19,COc1ccc(N2C(=O)CCC(C(=O)Nc3ccccn3)C2c2ccc(OC)c(OC)c2)cc1 (stereo not drawn),8.15

row,SMILES,"hERG current change (%, negative = inhibition) at 10uM [%]"
1,Cl.Fc1ccccc1C(c1nnnn1Cc1ccc2c(c1)OCO2)N1CCN(Cc2ccco2)CC1 (stereo not drawn),-56.4
2,Cc1c(C(=O)OCC(=O)N(C)c2ccccc2)oc2ccccc12,3.17
3,CC(=O)c1ccc(OCCOc2ccc([N+](=O)[O-])cc2)cc1,-57.6
4,COc1cccc(CC2(CO)CCN(Cc3cnc(N4CCOCC4)s3)CC2)c1,-54.7
5,Cc1cc2cc(C#N)c(NCCNC(=S)NCCCN3CCOCC3)nc2cc1C,-24.5
6,Cc1csc(NC(=O)C2CCN(S(=O)(=O)c3ccc4c(c3)oc(=O)n4C)CC2)n1,-11.5
7,COc1ccccc1CNn1c(-c2cccc(C)c2)nc2ccccc2c1=O,-11
8,COc1cc(C(=O)NCC2(N3CCCCC3)CCCCC2)ccc1OCC(=O)N1CCOCC1,-3.67
9,O=C(CN1C(=O)CSc2ncccc21)Nc1cccc(Cl)c1,-25.4
10,CN(C)Cc1c(C(=O)N/N=C/c2ccncc2)nnn1-c1nonc1N,3.67
11,O=C(c1cccc(S(=O)(=O)N2CCCCC2)c1)N1CCN(c2ccccc2)CC1,-73.1
12,O=[N+]([O-])c1ccc(N2CCN(CCOCCO)CC2)c([N+](=O)[O-])c1,-45.6
13,CCOC(=O)/C(C#N)=N/Nc1ccc(S(=O)(=O)N2CCc3ccccc32)cc1,2.18
14,CC(=O)Oc1ccc2nc(CN3C(=O)c4ccc([N+](=O)[O-])cc4C3=O)oc(=O)c2c1,10
15,COc1ccc(Cl)cc1NC(=S)N1CCN(c2ncccn2)CC1,13.6
16,NS(=O)(=O)c1ccc(CCNC(=O)C2Cc3ccccc3CN2C(=O)c2ccco2)cc1 (stereo not drawn),9.39
17,O=C(C1=C[C@H](c2coc3ccccc3c2=O)C[C@H](OCCCCO)O1)N1CCN(Cc2ccccc2)CC1,-61.5
18,CCN(CC)CC(O)Cn1c(C)c(-c2ccccc2)c2cc([N+](=O)[O-])ccc21.Cl (stereo not drawn),-65.3
19,Cc1cc(C)n(-c2ccc(C(=O)N3CCN(c4ccccn4)CC3)cc2)n1,-32.5
